Assay outcomes from PubChem BioAssay.
Sampled rows, rich in hits. Any-hit rate of the full collection: about 11%.
Autophagy HCS – modulators of autophagy | MEF GFP-LC3 puncta imaging; test concentration mostly 10 µM | calls only at 10 µM (by protocol) | 190,000 compounds, 0.98% hits;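 active = percentage of spot-positive cells more than 3 SD above its plate mean, without a fluorescence outlier flag or 80% toxicity; inconclusive = no clear call, values can overlap the other calls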;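 also: spot-positive cell cutoff set from DMSO-treated cells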
INS promoter inh – TRM-6 insulin promoter activity inhibition; TRM-6 cells (human fetal islet line), insulin promoter-eGFP reporter, imaging; reporter expression induced with tamoxifen; inhibition, % at 2 µM; 130,000 compounds, 0.9% hits; AID 1273;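 active = inhibition above the mean plus 3 SD, with well images judged a real hit on visual review, cut at about 60% in these data, passing the limit was not always enough; inconclusive = inhibition over the cutoff but images rejected on review; inactive = inhibition not above the cutoff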
WT yeast gro inh – growth inhibition of WT yeast, mitochondrial fusion screen. mitochondrial fusion phenotypic screen, WT strain. inhibition, % at 10 µM. 190,000 compounds, 2.1% hits. AID 1362; in the data active = inhibition above about 58%; tested in S. cerevisiae
L major viab – inhibitors of Leishmania major promastigote growth; 200,000 compounds, 9% hits; inhibition, % at 10 µM; AID 1063; Leishmania major promastigotes, resazurin fluorescence viability; in the data active = inhibition above about 50%;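 also: promastigotes grown with compound for 44 hours at 28 °C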
Insulin prom up – MIN6 insulin promoter up-regulation; MIN6 insulin promoter-GFP reporter, high-content imaging; active compounds read high; 190,000 compounds, 0.3% hits; z-score at 5 µM; AID 1625;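 active = z-score above 3 at 5 µM with at least 500 cells counted in the well; inconclusive = wells under 500 cells, flagged as cytotoxic or low count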
* marks the source's active call; other numbers are inactive results; i = inactive; ? = inconclusive; nt = no result shown; + = active, no number.

SMILES | Autophagy HCS | INS promoter inh | WT yeast gro inh | L major viab | Insulin prom up
COc1cccc(C(=O)O/N=C(\N)c2ccncc2)c1 | i | -11 | 29 | 2 | nt
Cc1ccccc1N=C1SC(CC(=O)Nc2ccc3ccccc3c2)C(=O)N1Cc1ccccn1 (configuration not stated) | i | -28 | 33 | 98* | -2.1
COc1ccc(/C=N/NC(=O)c2c(C)nnn2-c2nonc2N)cc1OC | i | nt | 9 | -8 | 0.39
COc1cccc(-c2nn(C)c3sc(C(=O)Nc4ccc5c(c4)OCCO5)cc23)c1 | + | nt | 49 | 40 | -0.93
Cc1nc2ccccc2nc1OCC(=O)Nc1ccc2ccccc2c1 | i | -41 | 4 | 59* | 0.16
Cc1ccc(-n2c(SCC(=O)Nc3cccc(S(=O)(=O)NC4=NCCCCC4)c3)nc3ccccc3c2=O)cc1 | i | nt | -1 | -2 | 0.28
Cn1cc(/C=N/n2cnc3scc(-c4ccc(Cl)cc4)c3c2=O)c2ccccc21 | i | -194 | 15 | 59* | -0.04
O=C(OCCCN1CCCC1)C1(c2ccccc2)CCCC1 | i | -167 | 7 | 100* | -0.11
CCCCOc1c(Br)cc(/C=N/O)cc1OCC | i | 55 | 69* | 11 | nt
O=C(C(=C1NCCN1)n1cncn1)c1ccccc1 | + | -127 | 13 | -7 | -0.19
CCCc1nc2oc3c(NCCCN(C)C)ncnc3c2c2c1CCCC2 | nt | nt | nt | nt | -0.13
Brc1ccc(CSc2nnc(Cc3c[nH]c4ccccc34)o2)cc1 | i | -125 | 68* | -1 | -1.3
COC(=O)c1cc(=O)n(Cc2cccs2)c(=Nc2ccc(F)cc2)s1 | i | nt | 37 | 98* | 0.25
CCN(CC)S(=O)(=O)c1cccc(NC(=O)c2ccc(C#N)cc2)c1 | i | -7 | 3 | 4 | -0.2
CC(CN1CCCC1)C(=O)NN (configuration not stated) | i | nt | 9 | -5 | 0.11
Cc1ccccc1C(=O)NC(=S)N(C)CCc1ccccn1 | i | nt | -11 | -12 | 0.12
Cc1ccnc(N=Cc2c(O)ccc3oc4c(c23)CCCC4)c1 | i | -25 | -4 | 90* | 0.46
Cc1cccc(COCC(CC(C)C)N2CCN(C(=O)c3ccc(C(F)(F)F)cc3)CCC2=O)c1 (configuration not stated) | i | 10 | 44 | 9 | -1
c1coc(-c2nnc3n2C2(CCCC2)Cc2ccccc2-3)c1 | i | -18 | -7 | 15 | 0.73
COc1ccccc1OCc1nc(-c2cccc([N+](=O)[O-])c2)no1 | i | nt | -1 | -1 | 1.6
COc1cccc(C2=NN(C(=O)CCCC(=O)O)C(c3cccs3)C2)c1 (configuration not stated) | nt | nt | nt | nt | 0.4
COc1cc(C(=O)NC2CCCCC2)ccc1OCc1ccc(Cl)cc1Cl | i | -7 | 10 | 74* | -0.36
c1ccc(Cn2c(CNc3nc4ccccc4n3CCN3CCOCC3)nc3ccccc32)cc1 | i | -91 | 1 | 59* | -0.93
CC(CNCc1ccc2c(c1)OCO2)NCc1ccc2c(c1)OCO2 (configuration not stated) | i | nt | 15 | 93* | -0.03
COc1cccc(CCC(=O)O)c1OC | i | 89* | 15 | -6 | nt
SMILES | Autophagy HCS | INS promoter inh | WT yeast gro inh | L major viab | Insulin prom up
NC(=O)c1cc(NC(=O)CCCc2nc3ccccc3s2)cc(C(N)=O)c1 | nt | nt | nt | nt | -0.76
O=C1CCSc2ccc(Cl)cc2N1Cc1cccc(Cl)c1 | i | -7 | 39 | 3 | 0.27
CC1=CC(C)(C)Nc2ccc(OC(=O)CN3C(=O)CCC3=O)cc21 | i | 16 | -16 | 100* | 0.98
CCOc1nc(NCc2ccco2)nc(Nc2ccc(OC)cc2)n1 | i | 33 | 6 | 84* | 0.71
CCOc1cc(/C=C/c2cc(C(=O)O)c3ccccc3n2)ccc1O | i | -4 | 10 | 75* | 0.16
CC(=O)c1ccc(OCCCC(=O)n2nnc3ccccc32)cc1 | + | nt | -14 | -3 | 0.4
Cc1ccc(C(=O)Nc2nc(-c3ccccn3)cs2)o1 | nt | nt | nt | nt | -1.2
O=C1CN(C(=O)c2ccccc2F)c2ccccc2N1 | i | 36 | -13 | 17 | -0.39
CCn1c(SCC(=O)Nc2ccc(-c3nc4ccc(C)cc4s3)cc2)nnc1-c1ccccc1 | i | -6 | -7 | -8 | -0.39
CCC1=C(OC(=O)N(CC)CC)N2C(=O)OC(=NCCc3c[nH]c4ccccc34)[C@]2(C)[C@H]2C1=CC[C@H]1C(=O)N(C)C(=O)[C@H]12 | nt | nt | nt | nt | -0.25
COc1cc(NC(=O)C2CCCO2)c(OC)cc1NC(=O)c1ccccc1 (configuration not stated) | i | -55 | 28 | 83* | -0.22
CC(=NC(C)C)C1=C(O)CCC1=O | i | 43 | -16 | -7 | 1.1
CCOc1cccc(C(=O)NC(=S)Nc2ccccc2)c1 | i | 6 | 21 | -1 | 0.87
CCN1C(=O)/C(=C2\C=Cc3cc(C)ccc3N2CC)OC1=S | + | 11 | -4 | 2 | 0.45
O=C(Nc1ccc(F)cc1)C1=CC(=O)N2CCN=C2S1 | i | nt | -19 | -5 | nt
CCOC(=O)c1c(CNCCN(CC)CC)n(C)c2cc(Br)c(OC)cc12 | i | -4 | 5 | 100* | 0.7
CCCCN(C)C(=S)Nc1ccc(Oc2ccccc2)cc1 | i | nt | 59* | -4 | 0.04
CCc1c(C)nn(C(=O)/C(C#N)=C\N(C)C)c1C | i | -365 | 10 | -2 | 0.58
CCN(CC)S(=O)(=O)c1cccc(C(=O)N[C@@H](C)c2nc3ccccc3[nH]2)c1 | i | nt | -4 | 2 | nt
O=C1C2C3C=CC(C4CC34)C2C(=O)N1/N=C/c1ccc(-c2cccc([N+](=O)[O-])c2)o1 (configuration not stated) | i | 6 | -7 | -2 | 0.62
COc1cc(C2CC(=O)Nc3cc(C)c(C)cc32)cc(OC)c1OC (configuration not stated) | i | -7 | -4 | 4 | -0.22
COc1ccc(N2CCN(c3nc4c(c(=O)n(C)c(=O)n4C)n3CCCc3ccccc3)CC2)cc1 | nt | nt | nt | nt | -0.09
CC(c1cccs1)N(Cc1ccco1)C(=O)Nc1ccc(Cl)c(Cl)c1 (configuration not stated) | i | -40 | 64* | 24 | -1.3
CCOc1c(Cl)cc(CNCc2ccncc2)cc1OC | i | nt | 9 | 84* | -0.39
CCOc1ccccc1C(=O)Nc1nnc(SCC(=O)Nc2cc(C)on2)s1 | i | -21 | 8 | -10 | 1.6
CC1(C)CC2CC(C)(CN2C(=S)Nc2ccccc2F)C1 (configuration not stated) | i | nt | -5 | 6 | 0.24
CC1=CC(C)(C)Nc2ccc(OC(=O)C(C)N3C(=O)c4ccccc4C3=O)cc21 (configuration not stated) | i | 16 | 6 | 101* | 0.17
O=C(Cc1ccccc1)Nc1cccc(N2C(=O)C=CC2=O)c1 | i | i | -2 | 3 | 0.06
COc1ccccc1NS(=O)(=O)c1cc(NC(=O)c2ccco2)ccc1N1CCOCC1 | i | nt | 9 | 100* | -1.1
CCN(c1ccccc1)S(=O)(=O)c1ccc(Cl)c(NC(=O)CSc2nnc(C)s2)c1 | i | nt | 2 | -8 | -0.87
